Where “and” joins values, the source holds several entries; their conditions need not be identical. Equal values may be shown once. Out of some 330,000 compounds screened, about 520 (0.16%) were called active.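 How the source made its calls: active means inhibition of at least 50% in every replicate; inconclusive means best replicate reaches 50% inhibition but some replicates fall short; inactive means the rest.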 This excerpt belongs to a sample that is enriched for actives. More than one record can exist for a structure, and the calls need not agree.

In this assay the target is Histone acetyltransferase RTT109 (Candida albicans (strain SC5314 / ATCC MYA-2876)) (UniProt Q5AAJ8). As to the kind of experiment: Rtt109-Vps75 histone acetyltransferase blockade – biochemical, ThioGlo CoA-SH fluorescence, plate reader, primary screen (AID 540336). To be noted: purified Rtt109/Vps75, ThioGlo CoA-SH fluorescence, 4 h; at 34.9 µM; stronger effect = higher value.
Sequence of Histone acetyltransferase RTT109 (Candida albicans (strain SC5314 / ATCC MYA-2876)) (Q5AAJ8 whole entry, looked up): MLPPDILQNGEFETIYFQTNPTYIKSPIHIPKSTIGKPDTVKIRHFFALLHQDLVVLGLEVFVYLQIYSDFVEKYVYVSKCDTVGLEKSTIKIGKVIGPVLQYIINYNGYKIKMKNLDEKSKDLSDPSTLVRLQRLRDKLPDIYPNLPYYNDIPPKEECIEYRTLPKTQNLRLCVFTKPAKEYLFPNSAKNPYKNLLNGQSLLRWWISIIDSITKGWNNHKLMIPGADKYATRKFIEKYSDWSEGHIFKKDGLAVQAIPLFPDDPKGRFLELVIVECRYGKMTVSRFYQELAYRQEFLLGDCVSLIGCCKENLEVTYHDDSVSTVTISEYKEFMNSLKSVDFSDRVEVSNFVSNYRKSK
As usually defined, the inhibition is the relative decrease from the control value, in per cent. Take `COc1ccc(Cn2cc(CN3CCS(=O)(=O)N(Cc4ccc(-c5cccc(Cl)c5)cc4)C(C)C3=O)nn2)cc1` (centres undefined): the inhibition was 11.2% (inactive). The value for `COc1cc(C(=O)N2CCN(S(=O)(=O)c3ccc(C(C)C)cc3)CC2)ccc1OCC(=O)N1CCOCC1` was -4.48% (inactive); that for `Cc1ccc(C(C[N+](=O)[O-])c2c(C)cc3ccccn23)cc1` (centres undefined) was 2.3% (inactive); that for `O=C1/C(=C\c2ccc([N+](=O)[O-])cc2)CS(=O)(=O)C/C1=C/c1ccc([N+](=O)[O-])cc1` was -5.87% (inactive). The value for `COc1cccc2sc(N(CCCN(C)C)C(=O)CCS(=O)(=O)c3ccccc3)nc12` was 83.9% (active); that for `Cc1ccc(C(=O)CNc2ccc(F)cc2)cc1` was -2.53% (inactive); that for `Cc1cccc(C2c3c(n(C)c(=O)n(C)c3=O)N=C3c4ccccc4C(=O)C32)c1` (centres undefined) was 29.8% (inactive).

In the case of `CC(NC(=O)c1ccccc1)C(=O)OCC(=O)Nc1cccc(S(=O)(=O)N2CCCC2)c1` (centres undefined), the inhibition was 9.23% (inactive). The figure for `CCNC(=S)NCC` is 3.05% (inactive); for `COc1cccc(CNC(=O)CCCC(=O)Nc2cccc([N+](=O)[O-])c2)c1` it is -7.21% (inactive). For `Cc1ccccc1Nc1nc(-c2cccnc2)cs1`, the inhibition was -4.39% (inactive).

`O=C(Nc1c(Br)cc2c(c1Br)Cc1cc([N+](=O)[O-])ccc1-2)C(Cl)Cl`: the inhibition was -4.04% (inactive). The figure for `Oc1c(Cl)cc(Cl)c(Cl)c1Cc1c(O)c(Cl)cc(Cl)c1Cl` is 70.6% (active); for `O=C(COc1ccccc1)Nc1ccc(C(=O)N2CCCC2)cc1` it is 28.7% (inactive); for `O=C(O)c1ccc(S(=O)(=O)c2ccccc2)s1` it is -2.02% (inactive). `COc1ccc(-c2ccc3c(c2)[C@@H]2C[C@H](N(C)S(=O)(=O)c4ccccc4)[C@H]([C@H](C)O)C(=O)N2CC3)cc1`: the inhibition is -7.44% (inactive). The value for `O=C(CCC(=O)N1CCN(S(=O)(=O)c2ccc(Cl)cc2)CC1)NCc1cccc(C(F)(F)F)c1` was -0.722% (inactive).

As for `COc1cccc(-c2ccc(C#N)c(SCC(=O)NCCc3ccc(Cl)cc3)n2)c1`, the inhibition was 58.6% (active). Turning to `CSc1ccc(NC(=O)/C=C/C(=O)O)cc1`, the inhibition was 63.6% (active). `Cc1cccc(NC(=S)N2CCC(C(=O)c3ccc(F)cc3)CC2)c1`: the inhibition was -3.47% (inactive). In the case of `Cc1ccc(S(=O)(=O)N2CCC(C(=O)N3CCCCCCC3)CC2)cc1`, the inhibition is 1.29% (inactive).

Turning to `COC(=O)c1c(NC(=O)C2CC(C)=C(C)CC2C(=O)O)sc2c1CCCCC2` (centres undefined), the inhibition was 56.5% (active). In the case of `Cc1cccc2sc(N(CCCN(C)C)C(=O)CCS(=O)(=O)c3ccccc3)nc12`, the inhibition is 30.9% (inactive). Take `O=C(NCC(=O)N1CCCC(C(F)(F)F)C1)c1ccccc1F` (centres undefined): the inhibition was -12.6% (inactive). `CCN(CC)S(=O)(=O)c1cccc(NC(=O)c2ccc(S(=O)(=O)N3CCCC3)cc2)c1`: the inhibition was -3.62% (inactive). With `Cc1cccc(-n2c(=O)c3c(C)c(C)sc3n(CC(N)=O)c2=O)c1`, the inhibition is -1.94% (inactive).

Turning to `Cn1cc(C2OC(=O)c3ccccc32)c2ccccc21` (centres undefined), the inhibition was 0.802% (inactive). Turning to `O=C(Nc1ccc(S(=O)(=O)N2CCOCC2)cc1)C1CCN(S(=O)(=O)c2ccc(Cl)cc2)CC1`, the inhibition was 1.41% (inactive).

Turning to `Cc1c[n+]([O-])ccc1[N+](=O)[O-]`, the inhibition is -8.76% (inactive). On to `O=[N+]([O-])c1cc2ccccc2nc1-c1ccccc1`, for which the inhibition is 2.85% (inactive).

Regarding `CCOc1ccc(-n2c(SCC(=O)OC)nc3sc4c(c3c2=O)CCN(C)C4)cc1`, the inhibition was -6.79% (inactive). The figure for `CN(C)S(=O)(=O)Oc1ccccc1C(=O)Nc1ccccc1Cl` is 58.3% (active).

On to `O=C(NCCCN1CCCCCC1)C1CC(=O)N(C2CCCC2)C1` (centres undefined), for which the inhibition is 32.5% (inactive). For `COc1ccc(CCNC(=O)c2ccc(NC(=O)CC3SC(N4CCCCC4)=NC3=O)cc2)cc1OC` (centres undefined), the inhibition is 9.04% (inactive). In the case of `CCCSc1nc2sc3c(c2c(=O)n1-c1ccc(OC)cc1)CCN(C)C3`, the inhibition was 0.409% (inactive). For `CN(CCc1ccccc1)C(=O)c1cccc(NC(=O)Cc2cccc(NC(=O)C3CCCN(C(=O)CCc4ccccc4)C3)c2)c1` (centres undefined), the inhibition was 10.3% (inactive).

Turning to `CC(=O)N(c1ccc2oc(=O)sc2c1)S(=O)(=O)c1ccc(C)cc1`, the inhibition was 134% (active). Regarding `Cc1ccc(Cn2c(C)c3cnn(CC(=O)NCCN4CCOCC4)c(=O)c3c2C)cc1`, the inhibition is 4.07% (inactive). The figure for `CC/C(=C\c1ccc(Cl)cc1)c1ccncc1` is -6.6% (inactive); for `Cc1c(CCOC(=O)CC23CC4CC(CC(C)(C4)C2)C3)sc[n+]1Cc1ccc([N+](=O)[O-])cc1` it is 64.3% (active) and -8% (inactive); for `O=C1CC(c2ccccc2)C(c2ccccc2)=NN1` (centres undefined) it is 6.56% (inactive).

For the molecule `Cc1c(CCOC(=O)c2cc([N+](=O)[O-])ccc2Cl)sc[n+]1CCCCS(=O)(=O)[O-]`, the inhibition was 12.5% (inactive). On to `CC1(C)N=C(N)NC(Nc2ccc(Cl)cc2)=N1`, for which the inhibition was -1.08% (inactive). For the molecule `C/C(=N\NC(=O)Cc1ccc(Cl)cc1)c1ccccn1`, the inhibition was 1.88% (inactive).

`COc1ccccc1NC(=S)NC(=O)C(C)C`: the inhibition was -8.37% (inactive). With `CC(C)=CCc1ccc(O)c(=O)cc1C(C)C`, the inhibition was 6.99% (inactive). As to `OCCN1CCN(CCO)C1=S`, the inhibition was -2.55% (inactive). For `CC1=NN(/C(=N\c2nnc(C)s2)Nc2ccccc2)[C@H](c2ccc(C)cc2)S1`, the inhibition was -10.9% (inactive). As to `COc1ccccc1C(=O)c1ccccc1C(=O)c1ccccc1`, the inhibition was -0.662% (inactive). The figure for `C=CCOC(=O)N1CCC2CC1c1cc(-c3ccc(OC)cc3)ccc12` (centres undefined) is -3.1% (inactive).

On to `COc1ccc(C(CNC(=O)c2cc(S(=O)(=O)Nc3cccc(C)c3)ccc2C)N2CCCC2)cc1` (centres undefined), for which the inhibition is 22.1% (inactive). `CC(C)(C)C(=O)Nc1cccc(-c2ccc[nH]2)n1`: the inhibition is -1.5% (inactive).

In the case of `COc1ccc(-n2nc3c(c2NC(=O)c2ccc(N4C(=O)CCC4=O)cc2)CSC3)cc1`, the inhibition was 57.3% (active). Turning to `COc1ccc(CNCCCn2cnc3c(OCc4ccccc4)ncnc32)cc1`, the inhibition was -0.493% (inactive).

Consider `Oc1c(CN2CCCC2)cc(COCc2ccccc2)c2cccnc12`, for which the inhibition was -7.26% (inactive). Take `CC1C(C)N(C(=O)CCl)c2ccccc2N1C(=O)CCl` (centres undefined): the inhibition is -6.55% (inactive). Consider `CCN(CC(=O)Nc1c(F)cccc1F)C(=O)Cc1cccs1`, for which the inhibition was -5.91% (inactive).

On to `CCC(C)C1(C2CCCC2)NC(=O)NC1=O` (centres undefined), for which the inhibition was -0.893% (inactive). Take `COc1cccc2sc(N(CCCN(C)C)C(=O)C(c3ccccc3)c3ccccc3)nc12`: the inhibition is -2% (inactive).

With `COC(=O)c1ccc(CNC(=O)Cn2cc(C)c(=O)[nH]c2=O)cc1`, the inhibition was -6.85% (inactive). As to `O=C(c1cccnc1)N(c1cc2sc(=O)oc2c2ccccc12)S(=O)(=O)c1ccccc1`, the inhibition is 101% (active). For the molecule `CC(=O)Oc1ccc(N(C(C)=O)S(=O)(=O)c2ccc3ccccc3c2)cc1Br`, the inhibition is 2.06% (inactive). For `COc1ccc(CCNC(=O)CSc2nc(-c3ccc(OC)c(OC)c3)ccc2C#N)cc1`, the inhibition was 0.0988% (inactive). The value for `COc1ccc(CC(=O)NC(C)c2ccc(Cl)c(Cl)c2)cc1S(=O)(=O)N1CCOCC1` (centres undefined) was -2.98% (inactive); that for `CC12CCCCC1=CC(=O)CC2` (centres undefined) was -10.3% (inactive). For `O=C(CCCN1C(=O)/C(=C/c2cccs2)SC1=S)Nc1ccc(O)cc1`, the inhibition was 3.39% (inactive). Turning to `COc1ccc(N(C(=O)c2cccnc2)S(=O)(=O)c2ccc(OC)c(OC)c2)cc1`, the inhibition was -7.79% (inactive). Turning to `C=CCn1c(=O)n(C)c2c(=O)n(C)c(=O)n(C)c21`, the inhibition is 1.91% (inactive).

Turning to `O=c1nc(NO)ccn1C1CCCO1` (centres undefined), the inhibition is -2.47% (inactive).

In the case of `C[N+]1(CC(O)COc2ccccc2)CCN(C(=O)c2ccc([N+](=O)[O-])cc2)CC1` (centres undefined), the inhibition was 52.5% (active). The figure for `C=CCNC(=O)C12CC3CC(C1)CC(C(=O)NCC=C)(C3)C2` is -14.4% (inactive); for `Cc1cc(C)c2c(NC(=O)C3CC3)nn(C)c2n1` it is -4.52% (inactive); for `COc1ccc2c(c1)c(=Cc1ccc(N(C)C)cc1)c1cc(-c3ccccc3)[n+](C)n12` it is 14.8% (inactive). `CN(C)CCNC(=O)c1ccc(Cl)c2cc3ccccc3nc12`: the inhibition was 0.27% (inactive). As for `CC(=NNC(=S)N1CCCCCC1)c1ccccn1`, the inhibition was 16.2% (inactive). Take `CC1CCN(CC(O)COc2ccc(C(=O)c3ccccc3)cc2)CC1` (centres undefined): the inhibition is 0.839% (inactive). For `C=CCN1C=C(C(=O)c2ccccc2)C(=O)CC1`, the inhibition was 9.46% (inactive). In the case of `O=C(c1ccc2c(c1)C(=O)N(Cc1ccncc1)C2=O)N1CCN(S(=O)(=O)c2ccc(OC(F)(F)F)cc2)CC1`, the inhibition was 5.03% (inactive). The figure for `CCOC(=O)Cc1csc(NC(=O)CSc2nc(C)cc(=O)[nH]2)n1` is 66.2% (active); for `COc1ccc(/C=C/C(=O)OCC(=O)N2CCN(S(=O)(=O)c3ccc(C)cc3C)CC2)cc1OC` it is -12.4% (inactive). Turning to `O=C1C=C(NS(=O)(=O)c2ccccc2)C(=O)c2ccccc21`, the inhibition is -1.13% (inactive). Turning to `CCN(Cc1cc2cc(C)ccc2[nH]c1=O)S(=O)(=O)c1ccccc1`, the inhibition is 6.13% (inactive). Regarding `CC(C)C[C@H]1CN([C@@H](CC(C)C)CN2CCC[C@@H]2CN2C(=O)C(=O)NC[C@@H]2Cc2ccccc2)C(=O)C(=O)N1CCc1ccccc1`, the inhibition is 3.1% (inactive). Turning to `CC(=O)Oc1ccc(OC(C)=O)c2c1C1C=CC2CC1`, the inhibition was -1.25% (inactive). In the case of `CCc1c(Nc2ccccc2C)nc(N)[nH]c1=O`, the inhibition is -5.27% (inactive). For the molecule `CCN(CC)CCOc1ccc2c(c1)C(=NNC(=O)c1ccccn1)c1cc(OCCN(CC)CC)ccc1-2`, the inhibition is 72.5% (active). The value for `COc1ccc2c(c1)C(=O)CC(c1ccccc1)O2` (centres undefined) was -1.45% (inactive); that for `CCOC(=O)c1ccccc1NC(=O)CSc1nc2c(sc(=S)n2CC)c(=O)[nH]1` was 12.6% (inactive). For `CC(=O)OC1CCC2C3CCC4=C(CC(F)C(=O)C4)C3CCC12C` (centres undefined), the inhibition is -7.91% (inactive).

The record behind these values is PubChem BioAssay AID540336 (Broad Institute, 2011).
